Assay results as given in PubChem BioAssay.
Calls of active or inactive are those of the source. How the calls were made is not given here.

Each molecule was assayed against Pantothenate synthetase (Mycobacterium tuberculosis (strain ATCC 25618 / H37Rv)) (UniProt P9WIL5) (assay: Coupled enzyme confirmation of inhibitors against recombinant Mtb PanC (AID 375;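 further: 0% = full reaction with vehicle and 100% = no enzyme background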)). Conditions: coupled enzyme assay; at 10 µM, active compounds read high.
Sequence of Pantothenate synthetase (Mycobacterium tuberculosis (strain ATCC 25618 / H37Rv)) (P9WIL5 whole entry, looked up): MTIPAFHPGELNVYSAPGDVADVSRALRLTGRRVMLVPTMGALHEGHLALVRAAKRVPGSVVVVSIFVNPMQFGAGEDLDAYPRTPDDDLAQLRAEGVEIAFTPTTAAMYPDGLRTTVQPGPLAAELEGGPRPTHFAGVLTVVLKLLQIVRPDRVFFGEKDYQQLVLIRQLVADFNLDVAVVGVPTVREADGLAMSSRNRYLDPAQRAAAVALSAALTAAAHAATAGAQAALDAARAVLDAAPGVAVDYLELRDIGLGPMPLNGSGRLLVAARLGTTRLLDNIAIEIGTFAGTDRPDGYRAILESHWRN

SMILES	inhibition
CCOC(=O)N1CCN(C(=O)Nc2ccc(Cl)cc2)CC1	0% (inactive)
CCOC(=O)C1CCN(c2c(NCCN3CCN(c4ccccc4)CC3)c(=O)c2=O)CC1	0% (inactive)
CCOc1ccc(Cn2nnc(C(=O)Nc3cc(C)cc(C)c3)c2N)cc1	0% (inactive)
CCOC(=O)C1CCCN(C(=O)c2cc3c(-c4cccc(OC)c4)nn(C)c3s2)C1 (stereo unspecified)	0% (inactive)
CC1(C)Cc2ccccc2C(N)=C1C#N	5% (inactive)
CC1CCCC(C)N1C(=O)COC(=O)c1ccc[nH]c1=O (stereo unspecified)	0% (inactive)
